Records with an inconclusive call do not appear. Active and inactive are the calls of the source. Rule for the calls, unless noted: active = hit-call score of the fitted dose curve at least 0.9, where 1 is the maximum; inactive = score below 0.9.
Columns and labels:
[1] = read-out: Vascular endothelial growth factor receptor 2 (Homo sapiens) (UniProt P35968); test: BSK_4H_VEGFRII: BioMAP Diversity Plus: 4H Assay for Vascular endothelial growth factor receptor 2 (VEGFR2) Biomarker Activity (AID 2283031); conditions: primary human endothelial cells (HUVEC); actives raise or lower the signal;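 for AC50: cell-surface VEGFR2 protein level quantified by ELISA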
Outline: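 Primary human umbilical vein endothelial cells (4H system), 24 h exposure; cell-surface VEGFR2 measured by ELISA. Bidirectional fitting versus DMSO; cytotoxicity checked in parallel by SRB total-protein staining.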

[2] = read-out: Human Leukocyte Antigen - DR isotype (HLADR), HLA-DRA (gene 3122); test: BSK_BE3C_HLADR: BioMAP Diversity Plus: BE3C Assay for Human Leukocyte Antigen - DR isotype (HLADR) Biomarker Activity (AID 2283032); conditions: primary human bronchial epithelial cells; actives raise or lower the signal
Outline: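 Signal came from an ELISA for HLA-DR in human bronchial epithelial primary cells harvested 24 h after treatment; gain- and loss-of-signal fitting used DMSO controls as reference.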

[3] = read-out: Interleukin-8 (IL8), CXCL8 (gene 3576); test: BSK_CASM3C_IL8: BioMAP Diversity Plus: CASM3C Assay for Interleukin-8 (IL8) Biomarker Activity (AID 2283042); conditions: primary human coronary artery smooth muscle cells; actives raise or lower the signal
[4] = read-out: Low-density lipoprotein receptor (LDLR), LDLR (gene 3949); test: BSK_CASM3C_LDLR: BioMAP Diversity Plus: CASM3C Assay for Low-density lipoprotein receptor (LDLR) Biomarker Activity (AID 2283045); conditions: primary human coronary artery smooth muscle cells; actives raise or lower the signal;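 note: LDLR protein level on the cell surface quantified by ELISA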
[5] = read-out: Urokinase-type plasminogen activator receptor (uPAR), PLAUR (gene 5329); test: BSK_CASM3C_uPAR: BioMAP Diversity Plus: CASM3C Assay for Urokinase-type plasminogen activator receptor (uPAR) Biomarker Activity (AID 2283054); conditions: primary human coronary artery smooth muscle cells; actives raise or lower the signal;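 note: cell-surface uPAR protein level quantified by ELISA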
[6] = read-out: E-selectin (Homo sapiens) (UniProt P16581); test: BSK_LPS_Eselectin: BioMAP Diversity Plus: LPS Assay for Eselectin Biomarker Activity (AID 2283077); conditions: primary human HUVEC with PBMC; actives raise or lower the signal
Outline: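 Human umbilical vein endothelial cells co-cultured with PBMC under LPS stimulation; cell-surface E-selectin measured by ELISA 24 h after dosing. Change in either direction versus DMSO, with SRB total-protein staining in parallel cultures for cytotoxicity.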

[7] = read-out: Interleukin-8 (IL8), CXCL8 (gene 3576); test: BSK_LPS_IL8: BioMAP Diversity Plus: LPS Assay for Interleukin-8 (IL8) Biomarker Activity (AID 2283078); conditions: primary human HUVEC with PBMC; actives raise or lower the signal
Outline: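 Human umbilical vein endothelial cells co-cultured with PBMC, LPS-stimulated, exposed to compound for 24 h. IL-8 quantified by ELISA; fitted in both directions against DMSO, with SRB total-protein staining of parallel cultures for cytotoxicity.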

[8] = BSK_LPS_SRB: Viability Assessment in the BioMAP Diversity Plus: LPS Assay (AID 2283079); conditions: primary human HUVEC with PBMC;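 note: total protein by sulforhodamine B absorbance as a cytotoxicity measure; measured one day after compound addition; fitted in both directions against DMSO so loss or gain of signal counts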
Outline: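 Co-culture of human umbilical vein endothelial cells and PBMC, read 24 h after dosing. Total protein by 0.1% SRB staining after 10% TCA fixation, absorbance at 560 nm; bidirectional fit against DMSO.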

[9] = read-out: Monocyte Chemoattractant Protein-1 (MCP1), CCL2 (gene 6347); test: BSK_LPS_MCP1: BioMAP Diversity Plus: LPS Assay for Monocyte Chemoattractant Protein-1 (MCP1) Biomarker Activity (AID 2283081); conditions: primary human HUVEC with PBMC; actives raise or lower the signal;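 for AC50: secreted MCP-1 protein quantified by ELISA in culture supernatant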
Outline: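 Human umbilical vein endothelial cells co-cultured with PBMC, LPS-stimulated; secreted MCP-1 measured by ELISA 24 h after compound addition. Bidirectional curve fitting against DMSO baseline; SRB total-protein staining in parallel cultures for cytotoxicity.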

[10] = read-out: Macrophage colony-stimulating factor (MCSF), CSF1 (gene 1435); test: BSK_LPS_MCSF: BioMAP Diversity Plus: LPS Assay for Macrophage colony-stimulating factor (MCSF) Biomarker Activity (AID 2283083); conditions: primary human HUVEC with PBMC; actives raise or lower the signal
Outline: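 HUVEC–PBMC co-culture, M-CSF measured by ELISA 24 h after chemical dosing. Fitted in both directions relative to DMSO as negative control; overt cytotoxicity assessed by SRB total-protein staining in parallel cultures.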

[11] = read-out: Tissue Factor, F3 (gene 2152); test: BSK_LPS_TissueFactor: BioMAP Diversity Plus: LPS Assay for Tissue Factor Biomarker Activity (AID 2283084); conditions: primary human HUVEC with PBMC; actives raise or lower the signal
Outline: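 Human umbilical vein endothelial cells co-cultured with PBMC were dosed with compound. Cell-surface CD142 was measured by ELISA 24 h later. Activity was fitted bidirectionally against DMSO, with SRB total-protein staining in parallel cultures for cytotoxicity.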

[12] = read-out: Tumor necrosis factor (Homo sapiens) (UniProt P01375); test: BSK_LPS_TNFa: BioMAP Diversity Plus: LPS Assay for Tumour Necrosis Factor alpha (TNFa) Biomarker Activity (AID 2283085); conditions: primary human HUVEC with PBMC; actives raise or lower the signal
Outline: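 Primary human vascular co-culture of HUVEC and PBMC; TNFa ELISA 24 h after treatment, analysed as increase or decrease relative to DMSO control.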

[13] = read-out: Vascular cell adhesion molecule 1 (VCAM1), VCAM1 (gene 7412); test: BSK_LPS_VCAM1: BioMAP Diversity Plus: LPS Assay for Vascular cell adhesion molecule 1 (VCAM1) Biomarker Activity (AID 2283086); conditions: primary human HUVEC with PBMC; actives raise or lower the signal
Outline: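 Primary human vascular co-culture (umbilical vein endothelium plus PBMC) stimulated with LPS received chemical; 24 h later VCAM-1 was read by ELISA. Overt cytotoxicity was assessed by sulforhodamine B staining of parallel cultures at the same time point.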

CD40, CD40 (gene 958) = test: BSK_SAg_CD40: BioMAP Diversity Plus: SAg Assay for CD40 Biomarker Activity (AID 2283088); conditions: primary human HUVEC with PBMC; actives raise or lower the signal
Outline: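 HUVEC plus PBMC co-culture, superantigen-activated, with CD40 read by ELISA 24 h after dosing. Curves fitted in both directions against DMSO. Overt cytotoxicity checked by parallel SRB total-protein staining.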

CD69, CD69 (gene 969) = test: BSK_SAg_CD69: BioMAP Diversity Plus: SAg Assay for CD69 Biomarker Activity (AID 2283089); conditions: primary human HUVEC with PBMC; actives raise or lower the signal;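 for AC50: cell surface CD69 protein quantified by ELISA with fluorescence detection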
Outline: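 Endothelial/PBMC co-culture; chemical added; 24 h incubation; CD69 ELISA with fluorescence detection; bidirectional fit vs DMSO.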

[14] = read-out: Monocyte Chemoattractant Protein-1 (MCP1), CCL2 (gene 6347); test: BSK_SAg_MCP1: BioMAP Diversity Plus: SAg Assay for Monocyte Chemoattractant Protein-1 (MCP1) Biomarker Activity (AID 2283090); conditions: primary human HUVEC with PBMC; actives raise or lower the signal
Outline: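 MCP-1 levels in the endothelial–PBMC SAg co-culture were quantified by ELISA at 24 h post-dosing; both increases and decreases versus DMSO scored. Cytotoxicity monitored by SRB total protein in parallel cultures.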

[15] = read-out: E-selectin (Homo sapiens) (UniProt P16581); test: BSK_SAg_Eselectin: BioMAP Diversity Plus: SAg Assay for Eselectin Biomarker Activity (AID 2283091); conditions: primary human HUVEC with PBMC; actives raise or lower the signal
Outline: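 Human umbilical vein endothelial cells co-cultured with peripheral blood mononuclear cells, SAg system. E-selectin is measured by ELISA 24 h after dosing and fitted bidirectionally against DMSO. Cytotoxicity is checked by SRB staining of parallel cultures.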

[16] = read-out: Monokine induced gamma interferon (MIG), CXCL9 (gene 4283); test: BSK_SAg_MIG: BioMAP Diversity Plus: SAg Assay for Monokine induced gamma interferon (MIG) Biomarker Activity (AID 2283092); conditions: primary human HUVEC with PBMC; actives raise or lower the signal
Outline: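 Measures CXCL9 protein by ELISA in a human vascular primary-cell co-culture (umbilical vein endothelium with PBMC) 24 h after chemical addition. Activity is scored up or down from the DMSO control.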

[17] = BSK_SAg_PBMCCytotoxicity: PBMC Cytotoxicity Assessment in the BioMAP Diversity Plus: SAg Assay (AID 2283093); conditions: primary human HUVEC with PBMC;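 note: PBMC viability measured as Alamar Blue reduction fluorescence at 546/580 nm; fitted both ways against DMSO so a hit may be loss or gain of signal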;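 for AC50: PBMC superantigen activated with SEB plus TSST-1 one hour after compound addition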
Outline: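 Human umbilical vein endothelial cells co-cultured with PBMC; PBMC (75,000/well) pre-treated with compound 1 h, then activated with SEB and TSST-1 (20 ng/mL final each) for 90 h. Alamar Blue added 6 h, fluorescence 546/580 nm; bidirectional fit versus DMSO.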

[18] = target: Estrogen receptor (Homo sapiens) (UniProt P03372); test: ATG_ERa_TRANS: Attagene TRANS-FACTORIAL HepG2 Assay for human Estrogen Receptor alpha (ERa) (AID 2282970; active = hit-call score of the fitted dose curve at least 0.9, where 1 is the maximum); conditions: HepG2 Attagene TRANS ERa GAL4 reporter, mRNA
Outline: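 HepG2 cells transiently transfected with multiplexed GAL4-UAS reporter units read out chimeric NR-Gal4 activity. After 24 h compound exposure, reporter mRNA was quantified by RT-PCR, 6-FAM labeling, HpaI digestion and capillary electrophoresis, relative to DMSO.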

Measured: AC50

Sequence of Estrogen receptor (Homo sapiens) (P03372 whole entry, looked up, the tested form may be a part): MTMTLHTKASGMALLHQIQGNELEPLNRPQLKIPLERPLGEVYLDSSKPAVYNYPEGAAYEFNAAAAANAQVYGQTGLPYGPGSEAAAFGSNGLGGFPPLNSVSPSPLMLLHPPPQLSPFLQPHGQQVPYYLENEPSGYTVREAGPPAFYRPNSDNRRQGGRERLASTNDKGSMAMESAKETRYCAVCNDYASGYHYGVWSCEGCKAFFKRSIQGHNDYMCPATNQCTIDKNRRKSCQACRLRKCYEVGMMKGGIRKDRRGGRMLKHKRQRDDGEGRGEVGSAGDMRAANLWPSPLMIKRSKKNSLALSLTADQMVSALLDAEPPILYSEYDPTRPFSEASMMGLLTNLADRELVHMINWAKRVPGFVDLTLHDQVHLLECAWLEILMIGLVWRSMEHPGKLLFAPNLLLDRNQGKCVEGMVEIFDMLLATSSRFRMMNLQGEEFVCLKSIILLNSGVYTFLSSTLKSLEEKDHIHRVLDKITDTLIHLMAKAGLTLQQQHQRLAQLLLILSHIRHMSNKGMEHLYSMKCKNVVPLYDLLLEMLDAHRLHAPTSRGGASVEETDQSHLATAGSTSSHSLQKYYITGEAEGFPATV
Sequence of E-selectin (Homo sapiens) (P16581 whole entry, looked up): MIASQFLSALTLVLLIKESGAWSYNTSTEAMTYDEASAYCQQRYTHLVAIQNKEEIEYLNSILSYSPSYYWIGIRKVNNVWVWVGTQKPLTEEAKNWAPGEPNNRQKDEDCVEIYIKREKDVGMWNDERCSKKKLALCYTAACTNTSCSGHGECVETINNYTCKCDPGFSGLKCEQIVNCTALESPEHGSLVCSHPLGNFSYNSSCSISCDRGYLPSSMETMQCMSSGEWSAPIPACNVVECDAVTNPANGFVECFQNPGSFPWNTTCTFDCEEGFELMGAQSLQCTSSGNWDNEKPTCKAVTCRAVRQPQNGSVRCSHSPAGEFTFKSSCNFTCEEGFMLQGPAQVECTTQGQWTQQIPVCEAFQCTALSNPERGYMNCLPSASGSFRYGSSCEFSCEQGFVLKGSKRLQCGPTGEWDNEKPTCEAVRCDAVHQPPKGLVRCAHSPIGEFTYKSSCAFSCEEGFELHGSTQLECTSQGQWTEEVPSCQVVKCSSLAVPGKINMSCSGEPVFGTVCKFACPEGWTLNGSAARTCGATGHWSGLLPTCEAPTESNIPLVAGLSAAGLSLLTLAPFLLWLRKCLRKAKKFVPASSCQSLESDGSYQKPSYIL
Sequence of Tumor necrosis factor (Homo sapiens) (P01375 whole entry, looked up): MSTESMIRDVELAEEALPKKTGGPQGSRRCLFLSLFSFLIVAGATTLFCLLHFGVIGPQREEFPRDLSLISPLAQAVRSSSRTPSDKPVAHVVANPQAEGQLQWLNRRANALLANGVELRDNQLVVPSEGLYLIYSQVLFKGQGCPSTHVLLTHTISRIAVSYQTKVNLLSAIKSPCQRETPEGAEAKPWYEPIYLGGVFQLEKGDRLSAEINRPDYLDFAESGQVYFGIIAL

O=[N+]([O-])C=Cc1ccccc1
inactive: [1]
active: [2] 1.56 µM | [3] 20 µM | [4] 25.7 µM | [5] 8.89 µM | [6] 15.3 µM | [7] 20 µM | [8] 11 µM | [9] 10.3 µM | [10] 10.8 µM | [11] 10.7 µM | [12] 9.91 µM | [13] 8.21 µM | CD40, CD40 (gene 958) 20 µM | CD69, CD69 (gene 969) 20 µM | [14] 20 µM | [15] 20 µM | [16] 20 µM | [17] 13 µM

C=C(Cl)Cl
inactive: [18]

O=c1c2ccccc2c(=O)c2c1cc(Cl)c1[nH]c3c([nH]c12)c(Cl)cc1c(=O)c2ccccc2c(=O)c13
inactive: all assays above

N#CCCCCC#N
not listed: [18]
inactive: all other assays above

O=C1C(Cl)=C(Cl)C(=O)C(Cl)=C1Cl
active: [1] 34.3 µM | [5] 20 µM | [6] 30.2 µM | [7] 29 µM | [8] 32.2 µM | [9] 30.8 µM | [10] 25.2 µM | [11] 30.1 µM | [12] 30.9 µM | [13] 16.2 µM | CD40, CD40 (gene 958) 25.3 µM | CD69, CD69 (gene 969) 27.3 µM | [14] 37.9 µM | [15] 25.9 µM | [16] 36.2 µM | [17] 15.1 µM
inactive: [18] | [3] | [4]

C=C(Cl)CCl
inactive: [18]

CCCCNP(N)(N)=S
inactive: [18]

CC(=O)/C=C/c1ccccc1
active: [2] 3.97 µM | [6] 31.1 µM | [7] 20 µM | [10] 16.9 µM | [13] 20 µM
not listed: [18]
inactive: all other assays above

Nc1ccccc1C(=O)Oc1ccc2ccccc2c1
active: [18] 12.8 µM
